Screens deposited in PubChem BioAssay by National Center for Advancing Translational Sciences (NCATS).
Sampled rows, rich in hits. Any-hit rate of the full collection: about 1.4%.
KCNH2 3.1 inh – KCNH2 3.1 (human) potassium channel inhibition. U2OS KCNH2 3.1, thallium flux FluxOr; active compounds read low. activity change, % (tested at about 1.8 µM). 0.95% of 340,000 active;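 active = maximum activity change below -70%; inconclusive = maximum activity change from -70% to -50%; inactive = maximum activity change above -50%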;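 also: thallium influx rate constant from kinetic fluorescence after stimulation buffer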
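FluxOr-based Tl+ influx in U2OS cells transduced with KCNH2 3.1 virus; rate constants normalized to DMSO controls.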
uPA generation – inhibitors of cell surface uPA generation; Potency, µM (series often up to 38.3 µM), most hits filed as inhibitors; 0.31% of 330,000 active; cell surface uPA generation assay, qHTS; active = well fitted inhibition curve with a large enough effect; inconclusive = small, poorly fitted or top-dose-only effect; inactive = no such curve, though single readings can be large or run the other way; tested in mouse RAW 264.7 cells; also: nearly all actives have a fitted effect of over 55% in size
p53 reactivation – mutant p53 re-activation in reporter cells | H1299 p53-A138V BP100-luciferase reporter, luminescence, 24 h | Potency, µM (highest dose often 92.2 µM), most hits filed as activators | 0.063% of 320,000 active | AID 504706; also: nearly all actives have a fitted effect of over 45% in size
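H1299 (p53-null), stable ts p53-A138V + BP100-Luc; 1000 cells/well, Opti-MEM/10% FBS; cpd 4 pt, 1:5; 24 h, 37 deg C, 5% CO2; detection reagent 10 min RT; luminescence.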
ASM inhibitor – inhibitors of human secretory acid sphingomyelinase | P17405 | placental ASM, HMU-PC fluorogenic substrate, 60 min | Potency, µM (series often up to 57.5 µM), most hits filed as inhibitors | 0.006% of 340,000 active
Target sequence (P17405 47-631 limits assumed): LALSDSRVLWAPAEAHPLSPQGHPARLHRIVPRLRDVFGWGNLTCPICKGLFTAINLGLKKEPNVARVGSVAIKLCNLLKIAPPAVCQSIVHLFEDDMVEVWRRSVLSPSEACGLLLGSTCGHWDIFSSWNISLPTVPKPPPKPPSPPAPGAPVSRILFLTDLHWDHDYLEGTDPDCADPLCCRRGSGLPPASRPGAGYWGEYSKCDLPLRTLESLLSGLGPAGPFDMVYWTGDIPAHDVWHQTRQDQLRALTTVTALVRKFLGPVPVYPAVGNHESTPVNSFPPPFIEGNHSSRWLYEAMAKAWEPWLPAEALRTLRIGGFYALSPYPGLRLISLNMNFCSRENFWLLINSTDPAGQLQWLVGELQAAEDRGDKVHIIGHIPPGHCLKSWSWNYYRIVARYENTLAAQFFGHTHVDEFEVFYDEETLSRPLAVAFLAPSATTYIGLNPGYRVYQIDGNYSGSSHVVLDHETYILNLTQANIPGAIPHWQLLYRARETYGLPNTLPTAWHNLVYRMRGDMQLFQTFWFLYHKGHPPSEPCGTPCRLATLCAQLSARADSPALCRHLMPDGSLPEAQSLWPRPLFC
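qHTS format. ASM enzyme prepared from human placenta hydrolyses the fluorogenic substrate HMU-PC0 (9 uM final) over 60 min at 37 °C after a 10 min compound preincubation.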
MmCpn inh – M. maripaludis TRiC chaperonin inhibition | 0.031% of 330,000 active | AID 504842 | Potency, µM (top dose mostly 76.9 µM), hits mostly inhibitors | purified Mm-Cpn ATPase, ADP Transcreener TR-FRET; also: nearly all actives have a fitted effect of over 80% in size
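TR-FRET (320 nm excitation; 590 and 665 nm emission) reports ADP made from 10 uM ATP by 25 nM enzyme; compounds were preincubated 10 min, reaction run 30 min, both at 37°C.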
hERG WT inh – blocks the wildtype human KCNH2 potassium channel. U2OS, BacMam KCNH2, thallium flux FluxOr; active compounds read low. activity change, % at 1.84 µM. 0.37% of 340,000 active. AID 720551;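 active = maximum activity change below -70%; inconclusive = maximum activity change between -70% and -50%; inactive = maximum activity change above -50%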
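U2OS cells were transduced with wild-type KCNH2 virus (2.03 x 10^8 / mL) for 4 h at room temperature, then cultured overnight at 37 C. Thallium flux was read with FluxOr dye. Rate constants were normalized to DMSO controls.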
A number is an active result; n = inactive; u = inconclusive; x = not tested or not shown; [ ] = dose if it differs, or a comment. Unless noted, calls follow the shape of the dose curve; as a rule, active = well fitted curve in the direction sought with a large enough effect; inconclusive = small, poorly fitted or top-dose-only effect, or another doubt; inactive = no such curve, though single readings can be large; an effect the other way counts as inactive or inconclusive.

SMILES | KCNH2 3.1 inh | uPA generation | p53 reactivation | ASM inhibitor | MmCpn inh | hERG WT inh
O=C(CCCc1ccccc1)Nc1ccnn1C1CCN(Cc2ccc(Cl)cc2)CC1 | -103 | n | n | n | n | n
O=C(Nc1nc(-c2nc3ccccc3s2)cs1)C1COc2ccccc2O1 (stereo not given) | -83 | n | u | n | n | n
O=C(Nc1ccc(F)cc1Cl)C1=COCCO1 | n | n | n | n | n | n
O=C(Cn1ncc(Cl)c(Cl)c1=O)N1CCN(Cc2ccccc2)CC1 | n | 11µM | n | n | n | n
CCOC(=O)C1(CCOc2ccccc2)CCN(Cc2ccc(OCC)c(CO)c2)CC1 | -108 | n | x | n | x | -87
COc1ccc(-c2cc(C(=O)c3c(N)n(C)c(=O)n(C)c3=O)c3ccccc3n2)cc1 | n | 1.4µM | n | n | n | n
COc1ccc(OC)c(/C=N/NC(=O)c2[nH]ncc2Br)c1 | n | n | n | n | n | n
Cc1ccc(N2CC(C(=O)N3CCN(C(=O)c4ccco4)CC3)CC2=O)cc1 (stereo not given) | n | n | n | n | n | n
O=C(Nc1ccccc1)O/N=C/c1ccc(F)cc1 | n | 7.1µM | n | n | n | n
COc1ccc(/C=C/C(=O)C2(O)CCCCC2)cc1 | n | n | 40µM | n | n | n
O=C(NCc1ccco1)C1CCN(c2nc3ccccc3n2Cc2ccccc2F)CC1 | -105 | n | n | n | n | u
O=S(=O)(Nc1cccc(-c2ccc3nncn3n2)c1)c1cccc(F)c1 | n | n | n | n | n | n
Cc1ccc(C(CC(=O)N2CCCCC2)c2ccccc2)c(O)c1C (stereo not given) | n | n | n | n | n | n
CN(C)CCCN(C(=O)CCc1ccccc1)c1nc2c(F)cccc2s1 | -71 | n | n | n | n | n
CC1C/C(=C/c2ccco2)C(=O)/C(=C/c2ccco2)C1 (stereo not given) | x | x | n | x | n | x
O=[N+]([O-])c1ccc2nc[nH]c2c1 | -84 | n | x | n | x | n
CN(CC(=O)Nc1ccc(Cl)c(C(F)(F)F)c1)C(=O)CCNC(=O)c1ccco1 | n | n | n | n | n | n
COC(=O)C1CCN(C(=O)c2oc3c(Cl)cc(C)cc3c2C)CC1 | n | n | 16µM | n | n | n
Cc1ccc(C)c(S(=O)(=O)N2CCN(C(=O)Cc3c(F)cccc3Cl)CC2)c1 | -78 | n | n | n | n | n
CCCCC(CC)C(=O)Nc1cc(C(=O)NCCC)ccc1N1CCC2(CC1)CC(c1cccc(Br)c1)=NO2 (stereo not given) | u | n | n | n | n | -84
O=C(Cn1cncn1)N/N=C/c1cc([N+](=O)[O-])ccc1O | n | n | n | n | n | -104
Cc1cc(-c2nn(-c3ccccc3F)cc2CN2CCC(O)CC2)c(C)s1 | n | n | n | n | n[15.4 µM] | n
O=C(Nc1ccc(Br)cc1)c1cccc(S(=O)(=O)Nc2ccccn2)c1 | x | n | n | n | n | -191
O=C(NC(Cc1ccccc1)C(=O)O)/C(=C\c1ccc(Cl)cc1)NC(=O)c1ccccc1 (stereo not given) | n | n | n | n | n | -92
Cc1ccc(NC(=O)O/N=C/c2ccc(F)cc2)cc1 | n | n | x | n | n | n
SMILES | KCNH2 3.1 inh | uPA generation | p53 reactivation | ASM inhibitor | MmCpn inh | hERG WT inh
CCn1nc(C(=O)OCC(=O)c2ccc(F)cc2)c2ccccc2c1=O | n | n | n | n | n | n
O=C1/C(=C/c2cccnc2)CCC/C1=C\c1cccnc1 | n | 8.9µM | n | n | n | n
O=C(NCCc1ccc(Cl)cc1)c1ccc(=O)[nH]c1 | n | n | n | n | n | n
Cc1ccc(-n2nc(C)c3c(C)c(CCC(=O)NCc4ccccc4)c(C)nc32)cc1 | -107.3 | n | n | n | n | n
Cc1ccc(NS(=O)(=O)c2ccc(C(=O)N3CCN(S(=O)(=O)c4ccccc4)CC3)cc2)cc1 | n | 7.1µM | n | n | n | n
COc1ccc(CNC(=O)CN(Cc2ccccc2F)C(=O)c2csnn2)cc1 | n | n | n | n | n | n
CCN(CC)S(=O)(=O)c1cc(NC(=O)CCn2[nH]c(=O)ccc2=O)ccc1C | n | n | n | n | n | n
COc1cc(C(=O)NC(=S)Nc2ccc(NC(=O)c3ccco3)cc2)cc(OC)c1OC | -83 | n | n | n | n | n
CCn1nc(C(=O)OC(C(=O)c2c[nH]c3ccccc23)c2ccccc2)c2ccccc2c1=O (stereo not given) | -76 | n | n | n | n | n
COC(=O)c1c(-c2ccc(OC)cc2)sc2ccccc12 | x | x | n | x | 35µM | x
COc1ccc(C(CNC(=O)/C=C/c2c(Cl)nc3ccccn23)N(C)C)cc1 (stereo not given) | -87 | n | n | n | n | n
CCN1C(=NCCN2CCOCC2)N[C@@H](CCc2ccccc2)C(C(=O)OC)=C1C | x | x | x | x | n | x
CCN1C(=O)C(CC(=O)NCCc2ccccc2)N(NC(=O)c2ccc(Br)cc2)C1=S (stereo not given) | n | x | x | x | x | n
CC(=O)NCc1ccc(C(=O)CSc2nnc(C3CC3)n2C2CC2)cc1 | n | n | n | n | n | n
COc1ccccc1CN(CC(=O)NCc1ccc(F)cc1)C(=O)c1csnn1 | -82 | n | n | n | n | n
Cc1nc2sccn2c(=O)c1CCN1CCC(=C(c2ccc(F)cc2)c2ccc(F)cc2)CC1 | -114 | n | n | n | n[15.4 µM] | -149
Cc1cc(NC(=O)COC(=O)[C@H](Cc2ccccc2)NC(=O)c2ccco2)no1 | n | n | x | n | x | n
O=C(/C=C/c1ccc(Cl)cc1Cl)N1CCN(c2ccc([N+](=O)[O-])c(N3CCOCC3)c2)CC1 | n | n | n | n | n | n
O=C(/C=C/c1ccc(Cl)c([N+](=O)[O-])c1)Nc1cccc(NC(=O)c2ccco2)c1 | n | n | u | n | n | x
Nc1c(Cl)cnn(-c2ccccc2)c1=O | n | n | x | n | x | n
O=C(COC(=O)C1CCN(c2ccc(C(F)(F)F)cn2)CC1)Nc1ncc(Cl)cc1Cl | -71 | n | n | n | n | n
CCOC(=O)/C(C#N)=C1/C=CN(c2ccccc2)C=N1 | n | n | n | n | n | n
COc1ccccc1N=C1NC(=O)/C(=C/c2ccc(N(C)C)cc2)S1 | n | u | n | n | n | n
COc1cc(CN2CCC(n3nccc3NC(=O)CCCc3ccccc3)CC2)ccc1F | -96 | n | n | n | n | n
O=C(Nc1ccc(CN2CCOCC2)cc1)c1ccc(-c2ccc(Br)cc2)o1 | -103 | n | n | n | n | n
O=S(=O)(Nc1cccc(F)c1)c1ccc(S(=O)(=O)N2CCOCC2)cc1 | -74 | x | x | x | x | n
O=C(Nc1ccc(-c2nc3ccccc3[nH]2)cc1)C1CCCN(Cc2ccn[nH]2)C1 (stereo not given) | n | x | x | x | x | n
C/C(=N\Nc1nc(C)cc(-c2ccccc2)n1)c1ccccc1 | n | n | n | n | n | n
